# Measurements: the supplement of paper PMC4954754
# ± gives the uncertainty stated by the source.
# Test system: HEK293T-Rex ERSE-FLuc
# Experiment: ERSE-FLuc reporter activation, triplicate confirmation, relative to 500 nM thapsigargin (% of thapsigargin); higher = stronger ATF6/ERSE reporter activation
# Conditions: 6.8 µM; 18 h; screen: confirmation
# Protocol: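 HEK293T-Rex cells stably expressing the ERSE-firefly luciferase (BiP promoter, ATF6-preferring) or XBP1-splicing Renilla luciferase (IRE1/XBP1s) reporter, 1536-well plates, compound at 6.8 µM for 18 hr at 37 °C; luminescence read […] and expressed as % activation = 100*(compound - median DMSO)/(median 500 nM thapsigargin - median DMSO). Primary screen was single-pass; confirmation screen in triplicate (mean ± SD).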
row,SMILES,ERSE-FLuc reporter activation
1,Cc1ccc2nc(/C(C#N)=C/c3ccc(O)cc3)[nH]c2c1,30.3 ± 3
2,Cc1ccc(/C=N/NC(=O)c2cccc(Cl)c2)cc1,31.9 ± 1.9
3,O=C1N/C(=C/c2ccc(O)cc2)C(=O)N1c1cccc(Cl)c1,68.2 ± 5.7
4,CN(C)c1ccc(-c2nc3ccc(N)cc3[nH]2)cc1,32.7 ± 4.4
5,O=C(/C=C/c1ccco1)Nc1ccc(Br)cc1Cl,25.5 ± 1.6
6,COc1ccc2[nH]c3c(N4CCCCC4)ncnc3c2c1,28.3 ± 2.6
7,Cc1ccc(O)c(NC(=O)CN(C)S(=O)(=O)c2ccc(Cl)cc2)c1,29.8 ± 0.59
8,N/C(=N\N=C\c1ccc(O)c(O)c1)c1nonc1N,71.1 ± 7.1
9,O=C(N/N=C/c1ccc(Cl)cc1)c1n[nH]c2c1CCCC2,42 ± 8.6
10,Cc1ccc(O)c(NC(=O)CSc2ccccc2)c1,51.1 ± 12
11,CCCNC(=O)c1ccc2nc(-c3ccc4[nH]ccc4c3)sc2c1,33.4 ± 9.7
12,O=C(N/N=C/c1cccc(Cl)c1Cl)c1ccccc1O,25.3 ± 1.4
13,CCCCNC(=O)c1cc(-c2ccc(F)cc2)on1,40.8 ± 5.3
14,CN(C)/C=N/C1=C(C#N)C(c2ccc3c(c2)OCO3)c2ccc3ccccc3c2O1 (stereo not given),26.1 ± 9.6
15,Cc1nn(-c2ccc(F)cc2)c2ncc(C(=O)NCc3ccco3)c(Cl)c12,54.5 ± 3.9
16,C=CCNC(=O)c1sc2nc3cc(C)c(C)cc3cc2c1N,30.2 ± 5.3
17,Cc1ccc(O)c(-c2cc(-c3ccc(F)cc3)n[nH]2)c1,25.5 ± 7.2
18,Cc1cccc2c1[nH]c1nc(N/N=C\c3c[nH]c4ccccc34)nnc12,60.4 ± 14
19,Oc1ccc(/C=N/Nc2cccc3cccnc23)cc1O,33.1 ± 4.8
20,Oc1ccc(/C=N/Nc2cccc(Cl)n2)c(O)c1,31 ± 7.1

row,SMILES,ERSE-FLuc reporter activation
1,Cc1nc(-c2ccc(C(=O)Nc3ccc(O)cc3)cc2)cs1,31.8 ± 7.4
2,Oc1ccccc1/C=N\Nc1nc2ccccc2o1,26.6 ± 4.4
3,CN(c1ccccc1)S(=O)(=O)c1cccc(C(=O)NCCc2ccc(O)c(O)c2)c1,44.7 ± 3.8
4,NC(=O)c1c(NC(=O)c2cccc3ccccc23)sc2c1CCC2,32 ± 1.6
5,Cc1ccc(O)c(NC(=O)c2cc(C(C)C)on2)c1,44.6 ± 1.3
6,COc1ccc(C2=Nn3c(nnc3-c3ccc(OC)cc3)SC2)cc1,30.7 ± 4.3
7,COc1ccccc1-c1nnc(Nc2nc3c(OC)cccc3s2)o1,51 ± 10
8,COCCNC(=O)c1cc(-c2cccs2)on1,27.4 ± 2.4
9,CCCCNNC(=O)c1ccc(Br)cc1,60.9 ± 6
10,Cc1ccc(O)c(NC(=O)c2cc(-c3ccc(O)cc3)on2)c1,54.1 ± 9
11,CCCNC(=O)c1cc(-c2cccs2)on1,51.5 ± 5.4
12,O=C(CCc1ccccc1)Nc1ccc(Cl)cn1,27.8 ± 4.6
13,CCOc1cc(/C=C2/NC(=O)N(Cc3ccc(F)cc3)C2=O)ccc1O,32.8 ± 5.4
14,Oc1cccc(/C=N/Nc2ccc(Cl)nn2)c1O,35 ± 6
15,O=C(N/N=C\C(Br)=C\c1ccccc1)c1n[nH]c2c1CCCC2,35 ± 4.1
16,O=c1cc(-c2ccc(O)c(O)c2)oc2ccccc12,42.2 ± 12
17,Cc1ccc(O)c(NC(=O)CSc2n[nH]c(C)c2[N+](=O)[O-])c1,52.5 ± 14
18,CCOc1cccc(/C=C2\NC(=S)N(C)C2=O)c1O,26.2 ± 29
19,O=C(N/N=C/c1ccc(O)c(O)c1)c1ccc(Br)cc1,31.2 ± 2.8
20,C/C(=N\NC(=O)c1n[nH]c2c1CCCC2)c1ccc(Br)cc1,27.2 ± 1.9
